The whole screen tested about 3,200 compounds, of which about 75 (2%) showed an effect of 50% or more. The sample holds strong results, similar compounds and a random draw of the others, so the mix is not that of the screen.

The subject of the test is T1, S. aureus MSSA476.
T1 construct: MSSA476
Details: species or system S. aureus MSSA476 (TSB) or V. cholerae SAD30 (LB); 384-well bacterial growth screen at 25 uM, OD600 relative to DMSO control. Particulars: relative growth, OD600, TSB; 25 µM; inhibitor.
For `C=CC(=O)N1CCCN(C(=O)c2ccc(OC)cc2)CC1` [3-A21, 1-[4-(4-methoxybenzoyl)-1,4-diazepan-1-yl]prop-2-en-1-one], the “% of control remaining” value stood at 128.864%.
Regarding `N#CC(=Cc1ccc(Cl)cc1)C(=O)Nc1ccncc1` [8-K20, 3-(4-chlorophenyl)-2-cyano-N-(pyridin-4-yl)prop-2-enamide], the “% of control remaining” value came to 95.6017%.
As for `O=C(CCl)Nc1nc(-c2ccccc2)cs1` [4-L04, 2-chloro-N-(4-phenyl-1,3-thiazol-2-yl)acetamide], the “% of control remaining” value is on record as 143.306%.
For `C=CC(=O)Nc1cccc(-c2nc(COC)no2)c1C` [1-J08, N-{3-[3-(methoxymethyl)-1,2,4-oxadiazol-5-yl]-2-methylphenyl}prop-2-enamide], the “% of control remaining” value amounted to 101.626%.
For `N#CC(=Cc1ccc([N+](=O)[O-])o1)C(=O)NCc1ccco1` [8-I17, 2-cyano-N-[(furan-2-yl)methyl]-3-(5-nitrofuran-2-yl)prop-2-enamide], the “% of control remaining” value came out at -0.6639%.
Turning to `CC(NC(=O)CCl)c1cn(-c2ccccc2)nn1` (stereo not drawn) [5-O06, 2-chloro-N-[1-(1-phenyl-1H-1,2,3-triazol-4-yl)ethyl]acetamide], the “% of control remaining” value worked out at 91.0747%.
In the case of `C=CC(=O)N(C)CC(=O)Nc1ccc(N2C[C@@H](C)O[C@@H](C)C2)cc1` [3-H08, N-[({4-[(2R,6S)-2,6-dimethylmorpholin-4-yl]phenyl}carbamoyl)methyl]-N-methylprop-2-enamide], the “% of control remaining” value turned out to be 117.719%.
Regarding `Cn1c(-c2ccccc2)c(C(=O)CCl)c2ccccc21` [10-N04, 2-chloro-1-(1-methyl-2-phenyl-1H-indol-3-yl)ethan-1-one], the “% of control remaining” value is 49.0625%.
On to `C=CC(=O)N(C)CC(=O)N1CCC2(CC1)CC2c1nnc(C(C)C)o1` (stereo not drawn) [2-N22, N-methyl-N-(2-oxo-2-{1-[5-(propan-2-yl)-1,3,4-oxadiazol-2-yl]-6-azaspiro[2.5]octan-6-yl}ethyl)prop-2-enamide], for which the “% of control remaining” value is given as 98.8686%.
As to `O=C(CCl)Nc1cccc(NC(=O)c2ccccc2)c1` [6-A03, N-[3-(2-chloroacetamido)phenyl]benzamide], the “% of control remaining” value is 76.1463%.
For `Cl.O=C(CCl)NCC(c1ccccc1Cl)N1CCCC1` (stereo not drawn) [6-G17, 2-chloro-N-[2-(2-chlorophenyl)-2-(pyrrolidin-1-yl)ethyl]acetamide hydrochloride] the value was 101.415%; for `COCCn1c(C)cc(C(=O)CCl)c1C` [10-D13, 2-chloro-1-[1-(2-methoxyethyl)-2,5-dimethyl-1H-pyrrol-3-yl]ethan-1-one], 103.125%.
Take `O=C1C=CC(=O)N1CCc1ccccc1` [10-E20, 1-(2-phenylethyl)-2,5-dihydro-1H-pyrrole-2,5-dione]: the “% of control remaining” value is recorded as 58.4375%.
Consider `COc1cc(NC(=O)CCl)cc(OC)c1` [4-G09, 2-chloro-N-(3,5-dimethoxyphenyl)acetamide], for which the “% of control remaining” value is given as 119.295%.
`CC1CSc2ccc(Cl)cc2N(C(=O)CCl)C1` (stereo not drawn) [5-J05, 2-chloro-1-(7-chloro-3-methyl-2,3,4,5-tetrahydro-1,5-benzothiazepin-5-yl)ethan-1-one]: the “% of control remaining” value turned out to be 95.4463%.
For the molecule `C=CC(=O)N(CC)CC(=O)N1CCCC1c1ccc(F)cc1C` (stereo not drawn) [2-F08, N-ethyl-N-{2-[2-(4-fluoro-2-methylphenyl)pyrrolidin-1-yl]-2-oxoethyl}prop-2-enamide], the “% of control remaining” value was determined as 97.1279%.
For `O=C(CCl)c1cn(-c2cccc(C(F)(F)F)c2)nn1` [10-C09, 2-chloro-1-{1-[3-(trifluoromethyl)phenyl]-1H-1,2,3-triazol-4-yl}ethan-1-one] the value was -0.3125%; for `O=C(CCl)c1cc(Cl)ccc1Cl` [10-E16, 2-chloro-1-(2,5-dichlorophenyl)ethan-1-one], 80%; for `CN(CC(=O)Nc1ccccc1Cl)C(=O)CCl` [4-D05, 2-chloro-N-{[(2-chlorophenyl)carbamoyl]methyl}-N-methylacetamide], 122.344%.
For the molecule `COc1ccc(C2=NN(C(=O)CCl)C(c3cccc(C)c3)C2)cc1` (stereo not drawn) [4-G20, 2-chloro-1-[3-(4-methoxyphenyl)-5-(3-methylphenyl)-4,5-dihydro-1H-pyrazol-1-yl]ethan-1-one], the “% of control remaining” value was 10.2906%.
On to `O=C(CCl)Cc1cccc(Cl)c1` [10-E17, 1-chloro-3-(3-chlorophenyl)propan-2-one], for which the “% of control remaining” value is listed as 119.375%.
Take `CCS(=O)(=O)N1CCc2cc(C(=O)CCl)ccc21` [10-E18, 2-chloro-1-[1-(ethanesulfonyl)-2,3-dihydro-1H-indol-5-yl]ethan-1-one]: the “% of control remaining” value was 0.3125%.
Take `Cc1cc(CN(C(=O)CCl)c2csnc2C)cs1` [5-C12, 2-chloro-N-(3-methyl-1,2-thiazol-4-yl)-N-[(5-methylthiophen-3-yl)methyl]acetamide]: the “% of control remaining” value was determined as 105.282%.
Regarding `N#CC(=Cc1cccc(F)c1)C(=O)Nc1cc(Cl)ccc1Cl` [9-P03, 2-cyano-N-(2,5-dichlorophenyl)-3-(3-fluorophenyl)prop-2-enamide], the “% of control remaining” value is on record as 107.865%.
Take `CC(Cl)C(=O)NC(c1ccc(F)cc1)c1cnn(C)c1` (stereo not drawn) [7-C19, 2-chloro-N-[(4-fluorophenyl)(1-methyl-1H-pyrazol-4-yl)methyl]propanamide]: the “% of control remaining” value amounted to 93.2496%.
On to `CCOc1ccc(C=C(C#N)C(=O)Nc2cccc3ncccc23)cc1` [8-A07, 2-cyano-3-(4-ethoxyphenyl)-N-(quinolin-5-yl)prop-2-enamide], for which the “% of control remaining” value is 131.452%.
For `Cc1cc(C(=O)CCl)c(C)n1-c1cc(Cl)cc(Cl)c1` [10-I04, 2-chloro-1-[1-(3,5-dichlorophenyl)-2,5-dimethyl-1H-pyrrol-3-yl]ethan-1-one], the “% of control remaining” value is listed as 0%.
In the case of `Cc1cc(C(=O)CCl)c(C)n1-c1ccc(Cl)c(C(F)(F)F)c1` [10-L18, 2-chloro-1-{1-[4-chloro-3-(trifluoromethyl)phenyl]-2,5-dimethyl-1H-pyrrol-3-yl}ethan-1-one], the “% of control remaining” value amounted to 0.3125%.
For `Cc1cc(C(=O)CCl)c(C)n1-c1ccc(OC(F)F)c(Cl)c1` [10-K04, 2-chloro-1-{1-[3-chloro-4-(difluoromethoxy)phenyl]-2,5-dimethyl-1H-pyrrol-3-yl}ethan-1-one], the “% of control remaining” value is on record as 0%.
`COc1cc(C=C(C#N)C(=O)NC2CCCCC2)cc(Cl)c1O` [8-H21, 3-(3-chloro-4-hydroxy-5-methoxyphenyl)-2-cyano-N-cyclohexylprop-2-enamide]: the “% of control remaining” value stood at 104.564%.
For `O=C(CCl)N1c2ccccc2Sc2ccc(Cl)cc21` [4-N07, 2-chloro-1-(2-chloro-10H-phenothiazin-10-yl)ethan-1-one], the “% of control remaining” value was determined as 3.049%.
With `C=CC(=O)N1CCC(n2nc(C)nc2O)CC1` [3-P21, 1-[4-(5-hydroxy-3-methyl-1H-1,2,4-triazol-1-yl)piperidin-1-yl]prop-2-en-1-one], the “% of control remaining” value was 126.077%.
`O=C(CCl)Nc1c(Cl)cccc1C(F)(F)F` [5-B04, 2-chloro-N-[2-chloro-6-(trifluoromethyl)phenyl]acetamide]: the “% of control remaining” value is recorded as 82.3315%.
In the case of `CC(Cl)C(=O)N(Cc1ccccc1)Cc1ccccc1` (stereo not drawn) [5-K19, N,N-dibenzyl-2-chloropropanamide], the “% of control remaining” value is reported as 103.097%.
In the case of `CC(=O)c1ccccc1NC(=O)C(C)Cl` (stereo not drawn) [5-O19, N-(2-acetylphenyl)-2-chloropropanamide] it was 103.825%.
Turning to `CCOc1ccccc1NC(=O)C(C#N)=Cc1c(F)cccc1F` [8-G21, 2-cyano-3-(2,6-difluorophenyl)-N-(2-ethoxyphenyl)prop-2-enamide], the “% of control remaining” value amounted to 69.3776%.
`COc1ccc(N2C(=O)C=CC2=O)c([N+](=O)[O-])c1` [10-L11, 1-(4-methoxy-2-nitrophenyl)-2,5-dihydro-1H-pyrrole-2,5-dione]: the “% of control remaining” value turned out to be 100%.
Consider `COc1ccc(CNC(=O)CCl)cc1OC` [5-O11, 2-chloro-N-[(3,4-dimethoxyphenyl)methyl]acetamide], for which the “% of control remaining” value turned out to be 81.6029%.
As to `CCc1ccccc1NC(=O)CN(C)C(=O)C(C)Cl` (stereo not drawn) [4-P05, 2-chloro-N-{[(2-ethylphenyl)carbamoyl]methyl}-N-methylpropanamide], the “% of control remaining” value is reported as 90.7099%.

For the origin of these results see paper PMC11995724, “Antibiotic target discovery by integrated phenotypic and activity-based profiling of electrophilic fragments” (Cell chemical biology, 2025).
